# Screens deposited in PubChem BioAssay by The Scripps Research Institute Molecular Screening Center.
# MOR-DOR inv ag-1: inverse agonists of human mu-delta opioid receptor heterodimerization; cell-based MOR-DOR heterodimer luminescence, inverse agonism; 0.21% of 340,000 active; inhibition, % at 9.3 µM; in the data active means inhibition above about 22%, passing the limit was not always enough;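 further: 0% = cells with DMSO and 100% = wells without cells with DMSO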
# sPLA2-III inh: Blocks human group III sPLA2 activity. Q9NZ20. QFRET BODIPY PC-A2 liposome hydrolysis, fluorescence. inhibition, % at 12.2 µM. 0.56% of 370,000 active. AID 743126;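 active means inhibition above mean plus 3 SD of compounds lying within the high and low control bounds, cut at about 19% in these data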;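 further: 0% = median of test compound wells and 100% = no enzyme DMSO wells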
# m5-HT2A agonist: activates the mouse 5-HT2A serotonin receptor | activation, % at 7.6 µM | P35363 | 0.66% of 360,000 active | AID 624169 | CHO-K1 mHTR2A beta-arrestin complementation, luminescence; percent of 30 µM serotonin response;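 active means activation above a run cutoff, the mean activation of all tested compounds plus 3 SD, cut at about 14% in these data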;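 further: 0% = plate median of compound wells and 100% = 30 µM serotonin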
# MOR-DOR ag-1: agonists of human mu-delta opioid receptor heterodimerization | 0.3% of 340,000 active | cells, OPRM1-OPRD1 heterodimerization, luminescence | AID 504326 | activation, % at 9.3 µM; in the data active means activation above about 18%;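 further: 0% = vehicle-treated cells and 100% = reference agonist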
# HTR5A inv ctr: HTR5A inverse agonism, opioid heterodimer counter-screen | P47898 | HTR5A cell line, luminescence | inhibition, % at 9.3 µM | 0.083% of 340,000 active; in the data active means inhibition mostly above about 23%, no sharp cut-off; inactive means mostly below about 18%;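 further: 0% = cells with DMSO and 100% = no-cell wells with DMSO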
# Target sequence (P47898 whole entry, looked up): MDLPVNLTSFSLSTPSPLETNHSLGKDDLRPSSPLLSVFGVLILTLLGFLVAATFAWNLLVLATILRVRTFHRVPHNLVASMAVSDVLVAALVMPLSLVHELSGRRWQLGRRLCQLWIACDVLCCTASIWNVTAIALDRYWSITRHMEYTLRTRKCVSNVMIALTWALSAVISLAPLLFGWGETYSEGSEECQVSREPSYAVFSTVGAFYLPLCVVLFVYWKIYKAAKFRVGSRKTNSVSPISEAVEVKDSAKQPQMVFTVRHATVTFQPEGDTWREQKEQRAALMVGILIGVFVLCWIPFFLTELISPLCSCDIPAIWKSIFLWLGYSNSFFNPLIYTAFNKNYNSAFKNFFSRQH
# HTR5A ag: activates human HTR5A in OPRM1-OPRD1 agonist counter-screen | activation, % at 9.3 µM | 0.61% of 340,000 active | P47898 | HTR5A agonist assay, luminescence, cell-based; in the data active means activation mostly above about 9.5%, no sharp cut-off; inactive means mostly below about 7.6%;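 further: 0% = cells with vehicle only and 100% = reference agonist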
# MOR-DOR inv conf: confirmation of human OPRM1-OPRD1 heterodimerization inverse agonists; shares compounds with MOR-DOR inv ag-1; cells expressing OPRM1/OPRD1 heterodimer, luminescence; inhibition, % at 9.3 µM; 20% of 580 active; AID 504900; in the data active means inhibition above about 32%;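 further: 0% = cells with DMSO and 100% = wells lacking cells with DMSO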
# HTR5A inv count: inverse agonist of human HTR5A in OPRM1-OPRD1 counter-screen | inhibition, % at 9.3 µM | shares compounds with MOR-DOR inv ag-1 | HTR5A-expressing cells, luminescence, inverse agonism | 580 tested, under 10 active;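 further: 0% = cells with DMSO and 100% = no-cell wells with DMSO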
# MOR-DOR inv ag-2: opioid heterodimer inverse agonism, HTR5A counter-screen | U2OS counter-screen cells, complementation luminescence | shares compounds with HTR5A inv ctr | inhibition, % at 9.3 µM | AID 504912 | 190 tested, under 10 active;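 further: 0% = cells with DMSO and 100% = wells without cells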
# HTR5A inv confrm: HTR5A (human) inverse agonism, confirmation. 190 tested, under 10 active. HTR5A-expressing cells, luminescence. inhibition, % at 9.3 µM. shares compounds with HTR5A inv ctr;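 further: 0% = cells with DMSO and 100% = no cells with DMSO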
# MOR-DOR ag-2: opioid heterodimer agonism, HTR5A counter-screen; U2OS counter-screen cells, complementation luminescence, 3 h; 13% of 800 active; activation, % at 9.3 µM; shares compounds with HTR5A ag; in the data active means activation above about 18%
# HTR5A ag conf: confirmation of human HTR5A agonists; 17% of 800 active; HTR5A agonist cell assay, luminescence; shares compounds with HTR5A ag; activation, % at 9.3 µM; in the data active means activation above about 17%;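 further: 0% = cells with vehicle only and 100% = full reference agonist response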
# * = called active by the depositor; nt = no result given. Most compounds without a hit are left out; they make up all but 2.2% or so of the library. Unless noted, how the calls were made is not given here.
SMILES,MOR-DOR inv ag-1,sPLA2-III inh,m5-HT2A agonist,MOR-DOR ag-1,HTR5A inv ctr,HTR5A ag,MOR-DOR ag-2,HTR5A ag conf,others
C=CCn1c(O)c(C(C)=NCCN2CCCCC2)c(=O)[nH]c1=O,7.5,-1.4,4.3,-1.5,-10.0,6.2,nt,nt,
CCOC(=O)c1c(NS(=O)(=O)c2ccccc2)n(CCCOC)c2nc3ccccc3nc12,45.9*,-0.7,7.1,-9.5,-29.0,-3.2,nt,nt,MOR-DOR inv conf=-51.3;HTR5A inv count=-117.8
O=[N+]([O-])c1ccc(O)c([N+](=O)[O-])c1,11.6,5.8,1.8,-2.1,-2.9,0.8,nt,nt,
O=c1[nH]c(O)c(N=Nc2cc([N+](=O)[O-])ccc2O)c(=O)[nH]1,29.1,-2.1,-8.4,-5.8,27.8*,-10.3,nt,nt,MOR-DOR inv ag-2=20.9;HTR5A inv confrm=15.8
Nc1ccc(C2(c3ccc(N)cc3)c3ccccc3-c3ccccc32)cc1,-28.9,0.4,-1.4,5.8,-79.6,44.2*,22.7*,27.0*,
COCCOC(=O)c1c(N)n(Cc2ccco2)c2nc3ccccc3nc12,28.6*,-10.0,5.0,-4.9,2.9,-1.0,nt,nt,MOR-DOR inv conf=2.7;HTR5A inv count=4.8
Clc1cccc(Cl)c1NC1=NCCS1,nt,3.0,7.7,nt,nt,nt,nt,nt,
CN1CC[C@@H]2CN[C@H](c3ccccc3)C[C@@H]21,nt,5.4,nt,nt,nt,nt,nt,nt,
COC(=O)C1=C(c2ccc(F)cc2F)C[C@@H]2CC[C@H]1N2C(=O)NCc1ccc(C(F)(F)F)cc1,-18.3,-4.4,-5.6,3.3,9.7,6.8,nt,nt,
O=C(NCCN1CCC2(CC1)C(=O)NCN2c1ccccc1)c1ccccc1F,nt,2.5,nt,nt,nt,nt,nt,nt,
CCCCN1CCN(C(=O)COc2cc(=O)n(C)c3ccccc23)CC1,nt,0.0,nt,nt,nt,nt,nt,nt,
ON1C2CCCCC2N(O)C1c1ccccc1F (configuration not stated),54.4*,6.3,1.2,-9.4,8.9,-3.0,nt,nt,MOR-DOR inv conf=-472.1;HTR5A inv count=-63.2
COP(=O)(Cc1ccc(C#N)o1)OC,10.3,-0.5,2.6,-2.0,-11.4,15.4*,-0.3,-3.1,
CN1CCN(c2c(F)cc([N+](=O)[O-])c(N)c2Br)CC1,15.8,-4.9,-4.0,-3.4,34.1*,-12.3,nt,nt,MOR-DOR inv ag-2=7.5;HTR5A inv confrm=1.2
O=C(NCCN1CCC2(CC1)C(=O)NCN2c1ccccc1)c1ccc(Cl)cc1,nt,1.6,nt,nt,nt,nt,nt,nt,
COCCn1c(O)c(/C=N/NC(=O)CSC(=S)N2CCCC2)c(=O)[nH]c1=S,15.8,-5.4,-2.2,-4.2,30.1*,-0.7,nt,nt,MOR-DOR inv ag-2=-24.0;HTR5A inv confrm=-8.5
C[C@H]1CCC[C@@H](O)CCC/C=C/c2cc(O)cc(O)c2C(=O)O1,2.1,-4.7,-1.1,-0.4,-4.1,-1.8,nt,nt,
CC(=O)OC1CC2OC3C=C(C)CCC3(C)C1(C)C21CO1 (configuration not stated),nt,1.6,3.4,nt,nt,nt,nt,nt,
Cc1[nH]c2ccc(O)cc2c1CCN,-2.8,0.9,4.0,0.5,-143.9,40.3*,0.9,50.3*,
c1ccc(-c2nc3ccccc3nc2-c2ccc(CN3CCC(n4nnc5ccccc54)CC3)cc2)cc1,nt,-3.4,nt,nt,nt,nt,nt,nt,
Nc1ccc(-c2ccccc2)cc1,7.8,10.1,6.1,-1.6,-3.2,0.8,nt,nt,
CC1CCC(C(C)C)C(OC(=O)Cn2c(COc3ccccc3)[n+](C)c3ccccc32)C1 (configuration not stated),-7.4,-124.2,-7.6,1.4,-5.6,14.9*,3.0,5.6,
COCCCn1c(N)c(C(=O)OCCOC)c2nc3ccccc3nc21,19.7,14.0,2.5,-4.7,6.6,-2.6,nt,nt,
CCCC(=O)c1ccc(CP(=O)(OCC)OCC)o1,11.0,1.2,0.6,-2.2,3.3,1.1,nt,nt,
CC[C@@H](CO)NC(=O)[C@@H]1C=C2c3cccc4c3c(cn4C)C[C@H]2N(C)C1,-19.0,-0.3,nt,3.4,-182.8,81.1*,1.4,77.6*,
SMILES,MOR-DOR inv ag-1,sPLA2-III inh,m5-HT2A agonist,MOR-DOR ag-1,HTR5A inv ctr,HTR5A ag,MOR-DOR ag-2,HTR5A ag conf,others
c1ccc2c(CCNC3CCCCC3)c[nH]c2c1,14.4,-3.9,4.0,-2.9,-65.2,25.3*,0.8,35.9*,
COC(=O)C1=C(c2ccc(F)cc2F)C[C@@H]2CC[C@H]1N2C(=O)NCc1ccc2c(c1)OCO2,15.8,-0.2,-1.1,-2.8,14.3,21.2*,3.6,-0.9,
CC1CCC/C=C/C2CC(O)CC2C(O)/C=C/C(=O)O1 (configuration not stated),38.2*,9.3,-2.8,-6.5,-29.0,0.4,nt,nt,MOR-DOR inv conf=14.3;HTR5A inv count=-2.9
c1ccc2c(NC3=NCCS3)cccc2c1,-11.9,1.5,8.3,2.9,-43.0,18.0*,0.8,21.2*,
COc1cccc(NC2=NCCS2)c1,nt,6.0,nt,nt,nt,nt,nt,nt,
COC1CC=C2CCN3CCC4=C(CC(=O)OC4)C23C1 (configuration not stated),nt,-1.4,nt,nt,nt,nt,nt,nt,
CCOC(=O)C(O)(c1ccc(N(C)C(=O)COc2ccccc2)cc1)C(F)(F)F (configuration not stated),12.7,-7.8,-1.5,-2.4,-8.1,3.0,nt,nt,
CC[C@]12CCN(CC3(O)CC3)C(Cc3ccc(O)cc31)C2(C)C,nt,-5.2,nt,nt,nt,nt,nt,nt,
CCC(CO)(C(=O)OC1CC2CCC(C1)N2C)c1ccccc1 (configuration not stated),-5.7,3.4,-6.2,1.1,1.0,16.2*,-0.1,-0.6,
O=C(O)CCl,nt,-3.1,nt,nt,nt,nt,nt,nt,
Cc1ccc(OC(=O)N(C)C[C@H]2OCc3cnnn3CCCC(=O)N([C@@H](C)CO)C[C@@H]2C)cc1,nt,3.4,nt,nt,nt,nt,nt,nt,
CN(C)C(=O)O/N=C(\N)COc1ccc(C(C)(C)C)cc1,-32.1,3.8,-2.5,6.4,0.9,28.6*,1.3,1.1,
Cc1cc(O)c2c(c1)OC(C)(C)C1=C2CC(C)CC1 (configuration not stated),-62.1,9.2,0.8,12.4,-25.0,15.2*,6.5,5.1,
C=CCn1c(O)c(/C(C)=N/N2CCCCC2)c(=O)[nH]c1=O,17.2,2.2,0.5,-3.5,-50.6,19.5*,16.6,9.2,
C[C@H]1CCC/C=C/C2C[C@H](O)CC2[C@H](O)/C=C/C(=O)O1 (some centres not stated),38.5*,nt,-7.6,-7.0,-2.5,1.0,nt,nt,MOR-DOR inv conf=18.6;HTR5A inv count=-2.6
